# Shn3 3UTR inh: reduction of Shn3 3'UTR firefly luciferase signal, primary screen, Schnurri-3 inhibitor project, cell-based, Clone20 osteoblasts, set 2; Clone20 osteoblast Shn3 3'UTR firefly luciferase, 24 h; inhibition, % at 12.5 µM; 360,000 compounds, 0.52% hits;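 active = mean inhibition of at least 75% with every replicate also reaching 75%; inconclusive = mean inhibition at least 75% but some replicate below; inactive = mean inhibition below 75%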;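 note: 0% = median of neutral control wells and 100% = pilot-screen positive control compound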
# EBV LMP1 NFkB: EBV LMP1-driven NF-kappaB luciferase reporter inhibitors, primary screen, cell-based, luminescence, single point. LMP1-induced NF-kappaB luciferase reporter cells. inhibition, % at 12.5 µM. AID 504558, 2011. 350,000 compounds, 0.69% hits; in the data active = inhibition above about 41%; inconclusive = no clear call, values can overlap the other calls;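 note: 0% = neutral control wells and 100% = reference inhibitor control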
# TRPM1 prom inh: inhibitors of MITF-dependent TRPM1 promoter reporter, primary screen, cell-based, SK-MEL-5, single point, luciferase; SK-MEL-5 TRPM1 promoter luciferase, 24 h; inhibition, % at 12.5 µM; 330,000 compounds, 0.83% hits; AID 488899, 2010;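 active = mean inhibition across replicates of 60% or more, whatever share of single replicates reaches that level; inconclusive = some that reach 60%, reason not given; inactive = mean inhibition across replicates below 60%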
# TWEAK Fn14 block: inhibitors of TWEAK-Fn14 signaling, primary screen, luciferase reporter cells, uHTS; TWEAK-stimulated Fn14 reporter cells, luciferase luminescence, 8 h; AID 1159606, 2016; inhibition, % at 10 µM; 360,000 compounds, 2% hits; in the data active = inhibition above about 50%
# HIF-2a inh: HIF-2a reporter inhibitors, primary screen, luminescence, 786-0 RCC cells; AID 624352, 2012; inhibition, % at 18.8 µM; 360,000 compounds, 0.72% hits; 786-0 RCC cells HIF-2a reporter, luciferase luminescence, overnight;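 active = inhibition of the luminescence signal of 40% or more relative to plate controls, in a single-dose primary screen at 18.75 µM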
# TROY NFkB inh: inhibitors of TROY-driven NF-kB signaling, primary screen, Q293 LMP1-TROYcd cells, NF-kB luciferase, uHTS; Q293 LMP1-TROYcd NF-kB luciferase reporter, 4 h; inhibition, % at 10 µM; 360,000 compounds, 0.98% hits; AID 1347056, 2019;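 active = compounds whose plate-normalised and pattern-corrected inhibition of the luciferase reporter signal at the single screening dose is 50% or more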
# Mdm2 MdmX conf: retested Mdm2-MdmX interaction blockers, confirmation, cell-based, luminescence, single concentration, set 2 | shares compounds with HIF-2a inh | SaOS-2 split-luciferase Mdm2/MdmX complementation | inhibition, % at 8 µM | 740 compounds, 99% hits | AID 504601, 2011;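 active = mean inhibition of the luminescence signal across two replicates at or above 26 percent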
# Target sequence (O15151 whole entry, looked up): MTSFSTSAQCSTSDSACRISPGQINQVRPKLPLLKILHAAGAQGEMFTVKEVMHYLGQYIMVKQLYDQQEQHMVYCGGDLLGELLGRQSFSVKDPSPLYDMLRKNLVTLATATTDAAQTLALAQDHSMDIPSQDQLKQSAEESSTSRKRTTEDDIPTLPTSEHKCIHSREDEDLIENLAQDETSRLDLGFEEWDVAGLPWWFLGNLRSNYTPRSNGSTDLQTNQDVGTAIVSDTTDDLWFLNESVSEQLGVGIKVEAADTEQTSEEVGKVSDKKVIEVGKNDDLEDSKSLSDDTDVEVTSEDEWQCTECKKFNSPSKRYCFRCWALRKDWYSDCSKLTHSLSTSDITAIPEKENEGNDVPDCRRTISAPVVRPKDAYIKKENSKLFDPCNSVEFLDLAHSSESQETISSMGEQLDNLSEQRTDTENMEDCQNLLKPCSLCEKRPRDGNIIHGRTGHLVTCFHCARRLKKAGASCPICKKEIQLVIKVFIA
# Target sequence (Q00987 whole entry, looked up): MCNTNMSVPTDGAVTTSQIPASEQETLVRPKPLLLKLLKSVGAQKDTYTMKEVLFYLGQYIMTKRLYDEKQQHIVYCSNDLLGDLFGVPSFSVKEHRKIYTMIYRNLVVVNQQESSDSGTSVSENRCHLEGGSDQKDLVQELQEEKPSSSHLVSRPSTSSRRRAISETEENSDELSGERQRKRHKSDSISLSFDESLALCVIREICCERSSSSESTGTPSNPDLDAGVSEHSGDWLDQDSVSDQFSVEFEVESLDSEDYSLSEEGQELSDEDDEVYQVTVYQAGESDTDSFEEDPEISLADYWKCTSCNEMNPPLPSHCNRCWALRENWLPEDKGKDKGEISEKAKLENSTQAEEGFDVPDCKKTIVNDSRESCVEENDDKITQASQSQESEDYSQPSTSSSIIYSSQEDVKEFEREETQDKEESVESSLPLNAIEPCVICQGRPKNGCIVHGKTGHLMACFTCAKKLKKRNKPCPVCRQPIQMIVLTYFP
# HIF-2a conf: HIF-2a reporter inhibitor retest, confirmation, luminescence, 786-0 RCC cells | shares compounds with HIF-2a inh | HIF-2a luciferase reporter luminescence, overnight | inhibition, % at 18.8 µM | 1,800 compounds, 56% hits | AID 651580, 2012;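 active = mean inhibition across four replicates of at least 40 percent at the single tested concentration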
# HIF-1a cs: HIF-1a luciferase reporter signal reduction – MiaPaCa-2 cells, single concentration, counter-screen for HIF-2a inhibitor project, confirmation | 1,800 compounds, 72% hits | MiaPaCa-2 HIF-1a luciferase reporter, desferoxamine, overnight | shares compounds with HIF-2a inh | inhibition, % at 18.8 µM;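 active = mean inhibition of the reporter signal across four replicates at the single tested dose of 50% or more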
# The depositor's hits bear a star; ? = inconclusive; / = not tested or not shown. Most compounds without a hit are left out; they make up all but 3.4% or so of the library.
SMILES,Shn3 3UTR inh,EBV LMP1 NFkB,TRPM1 prom inh,TWEAK Fn14 block,HIF-2a inh,TROY NFkB inh,HIF-2a conf,HIF-1a cs,others
Cc1ccc(C(=O)NC(=C(Cl)Cl)S(=O)(=O)c2ccccc2)cc1,24,-129,-17,84*,89*,-27,-17,25,
Cc1ccc2nc(-c3ccccc3)cn2c1,84,72*,88*,105*,73*,85*,89*,84*,
O=[N+]([O-])c1ccccc1N/N=C\c1ccccc1Cl,-42,-42,-40,-34,-194,-77,/,/,
O=C(O)CC(c1ccccc1)N1C(=O)c2ccccc2C1=O (stereo not drawn),20,-1,0,5,24,6,/,/,
CCOC(=O)C1CCc2c(ccc3ccccc23)N1CCC#N (stereo not drawn),-18,6,/,0,-3,-24,/,/,
COc1cc(C=CC(=O)c2ccccc2)cc(OC)c1OC,-4,/,/,79*,37*,-3,34,95*,
Cc1nn(C(C)(C)C)c(C)c1/C=N/OC(=O)Nc1ccc(Cl)cc1,/,74*,79*,103*,91*,82*,96*,103*,Mdm2 MdmX conf=101*
CC(C)(C)c1ccc(-c2noc(CCC(N)=O)n2)cc1,17,54*,71*,11,87*,46,94*,-9,
Clc1ccccc1CN(Cc1ccco1)Cc1nnnn1C1CCCC1,4,6,6,7,20,3,/,/,
Cc1cc(C)nc(SCc2ccc(C(=O)NNC(=O)Nc3cccc(Cl)c3)cc2)n1,17,21,9,43,90*,48,50*,105*,
CC(=O)Nc1ccc(Oc2sc(C(=O)c3ccccc3)c(N)c2C#N)cc1,15,16,26,53*,54*,24,43*,9,
O=C(NC1CC1)c1cccc(NC(=O)C2CCN(S(=O)(=O)c3cccc(C(F)(F)F)c3)CC2)c1,15,-11,12,8,10,19,/,/,
O[C@@H]1[C@@H](O)C=C2CCN3Cc4cc5c(cc4[C@H]1C23)OCO5 (stereo partly drawn),20,10,63*,75*,51*,68*,40*,103*,
CCOC(=O)C1CCN(Cc2cc(=O)oc3c(C)c(C)ccc23)CC1,18,1,2,23,57*,22,78*,25,
COC(=O)COc1ccc(/C=N/NC(=O)CN(c2ccccc2OC)S(=O)(=O)c2ccccc2)cc1,-15,-3,8,0,57*,-12,74*,57*,
COC(=O)c1cn(NC(=O)c2cc([N+](=O)[O-])ccc2F)c(=O)c2ccccc12,94*,86*,-6,68*,4,9,/,/,Mdm2 MdmX conf=95*
Cc1nc2cc(NC(=O)c3ccc([N+](=O)[O-])s3)ccc2s1,-7,21,104*,14,67*,-32,75*,93*,
C=C1C(=O)OC2C1CCC(C)=C1C(=O)C3OC3(C)C12 (stereo not drawn),98*,25,105*,95*,92*,41,97*,101*,
CN(C)CCCNc1c2ccccc2nc2ccccc12,94*,-31,?,-5,33,-47,/,/,Mdm2 MdmX conf=102*
CCCCN(CCCNC(=O)c1ccc2c(c1)NC(=O)CN2C)c1ccccc1,14,-31,/,108*,45*,90*,49*,94*,
NC(=S)NN=C1Cc2cccc3cccc1c23,1,0,32,10,-32,-16,/,/,
CCCCCCCCCCCCCCCC[n+]1ccc(C(N)=O)cc1,69,-2,18,-7,80*,16,53*,100*,Mdm2 MdmX conf=100*
CC(C)NC(=O)/C(C#N)=C/c1cccc(NC(=O)c2ccccc2Cl)c1,8,14,7,38,48*,20,34,15,
CN1C[C@@H]2[C@@H]3C(=O)N(C)C(=O)[C@@H]3[C@](C)(C1=O)N2C(=O)c1ccc(F)cc1,13,0,13,13,7,23,/,/,
O=C(C[C@H]1CC[C@H](NC(=O)C2CCOCC2)[C@@H](CO)O1)NCc1ccncc1,/,/,/,/,0,/,/,/,
SMILES,Shn3 3UTR inh,EBV LMP1 NFkB,TRPM1 prom inh,TWEAK Fn14 block,HIF-2a inh,TROY NFkB inh,HIF-2a conf,HIF-1a cs,others
COC(=O)c1ccc(C(=O)OC)c(-n2c(=O)c3ccccc3c3ccccc3c2=O)c1,71,8,41,-82,45*,3,52*,-6,
O=C(CSc1ccc(Cl)cc1)N1CCC(c2nc3ccccc3s2)CC1,9,14,16,44,-7,25,/,/,
O=C(NCCN1CCC(n2c(=O)[nH]c3ccccc32)CC1)c1cccs1,/,/,/,3,12,-3,/,/,
Cc1cc2ccccn2c1C(=O)c1ccc(N/N=C/c2ccc(C(=O)O)cc2)c([N+](=O)[O-])c1,3,-2,-2,49,3,35,/,/,
O=C(COC(=O)c1ccccc1Br)Nc1cccnc1Cl,-1,-3,-11,-53,2,-16,/,/,
CCOC(=O)c1sc(NC(=O)c2cc3c(s2)CCC(C)C3)nc1C (stereo not drawn),9,0,72*,-23,48*,7,45*,-3,
CCOC(=O)c1[nH]c2ccc(Cl)cc2c1-c1ccccc1,-22,26,-1,7,14,3,/,/,
Cc1ccc(-n2ccn(CC(=O)NCCc3ccccc3)c(=O)c2=O)cc1C,-38,-3,-39,-5,-138,-40,/,/,
CCc1ccc(NC(=O)CSc2nnc(CNC(=O)c3cccs3)o2)cc1,0,-2,-4,-10,5,-12,/,/,
O=S1(=O)CC(N2CC=CC2)CN1Cc1cn(Cc2ccc(F)cc2)nn1 (stereo not drawn),/,/,/,6,11,16,/,/,
CC(C)n1cnc2c(Nc3ccc(F)c(Cl)c3)nc(NCCO)nc21,-12,0,9,21,-43,15,/,/,

# Source: PubChem (several laboratories)
